# Source: PubChem
# HP1b binding inh – HP1-beta chromodomain-methylated histone interaction inhibition; P83916; 0.56% of 390,000 active; Potency, µM (titrated, usually from 114 µM), for inactives: at the top dose activity change, negative = inhibition, actives largely listed as inhibitors; AlphaScreen HP1-beta / biotin-H3K9me3 peptide binding; AID 540317; also: nearly all actives have a fitted effect of over 70% in size
#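 Compound inhibition of the preformed complex between 50 nM HP1-beta and 50 nM biotinylated H3K9me3 peptide was read by AlphaScreen. Buffer was PBS pH 7.4 with 0.01% Tween-20. Incubations ran 30 min at room temperature, with 10 ug/mL donor/acceptor beads.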
# JMJD2A Tudor – JMJD2A Tudor domain (human) inhibition. Potency, µM (titrated, usually from 114 µM), for the others: at the top dose activity change, negative = inhibition, hits mostly inhibitors. AlphaScreen JMJD2A-Tudor / H3K4me3 peptide binding. AID 504339. O75164. 4.4% of 390,000 active; also: % is scaled to controls: 0 for no effect and ±100 for the full control effect; nearly all actives have a fitted effect of over 50% in size
# BAZ2B inh – inhibitors of human BAZ2B bromodomain; Q9UIF8; AlphaScreen BAZ2B-H3K14Ac peptide displacement; Potency, µM (highest dose often 114 µM), for the others: top-dose activity change, negative = inhibition, hits mostly inhibitors; 4.4% of 360,000 active; also: % is scaled to controls: 0 for no effect and ±100 for the full control effect; nearly all actives have a fitted effect of over 60% in size
#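 Inhibition is scored as reduced AlphaScreen emission. The BAZ2B/b-H3(5-23)K14Ac complex (50 nM each) in PBS pH 7.4, 0.01% Tween-20 meets compound (up to 110 uM) for 30 min at RT before bead addition.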
# GLS inhibitor – glutaminase GLS (human) inhibition; O94925; GLS enzymatic activity, qHTS titration; Potency, µM (titrated, usually from 45.5 µM), for the others: top-dose activity change, negative = inhibition, hits mostly inhibitors; 0.21% of 410,000 active; also: % is scaled to controls: 0 for no effect and ±100 for the full control effect
#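 Enzyme dispensed in phosphate buffer (45 mM, pH 8.2, 0.02% Tween-20), compounds pinned in, then 1 mM L-glutamine solution and the glutamate oxidase–HRP–Amplex Red mix added; fluorescence read immediately and again after 30 min at room temperature.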
# G9a inh – G9a (human) methyltransferase inhibition | AID 504332 | G9a H3K9 monomethylation, AlphaScreen, 2 h | Q96KQ7 | 8.8% of 350,000 active | Potency, µM (highest dose often 102 µM), for the others: at the top dose activity, negative = inhibition, actives largely listed as inhibitors; also: % is scaled to controls: 0 for no effect and ±100 for the full control effect; nearly all actives have a fitted effect of over 75% in size
#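 Enzyme 20 nM + cpd, 15 min RT; add b-H3K9 pep 500 nM / SAM 20 uM; 2 h RT; anti-H3K9me1 Ab 0.5 ug/mL + SA donor / anti-rabbit acceptor beads 20 ug/mL each, 10 min; AlphaScreen read.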
# * marks the source's active call; other numbers are inactive results; ? = inconclusive; · = no result given; [ ] = dose if it differs, or a comment. An excerpt weighted towards active compounds, which were near 10% of everything screened. Calls follow the shape of the dose curve; as a rule, active = well fitted curve in the direction sought with a large enough effect; inconclusive = small, poorly fitted or top-dose-only effect, or another doubt; inactive = no such curve, though single readings can be large; an effect the other way counts as inactive or inconclusive. Potency is read from the fitted curve at half-maximal effect.
SMILES,HP1b binding inh,JMJD2A Tudor,BAZ2B inh,GLS inhibitor,G9a inh
C[C@@H](NC(=O)c1nc[nH]c1C(=O)NCC(=O)OC(C)(C)C)c1ccccc1,30.3%,-29.4%,-31.5%,-3.2%,6.2%
CCc1cc(=S)n2c([nH]c3ccccc32)c1C#N,39.8µM*,20µM*,79.4µM*,14.5%,3.98µM*
O=C(Cn1nnc(-c2ccccc2Cl)n1)N1CCCCC1,41.8%,-2.8%,-5.5%,-4.8%,·
O=C(/C=C/c1ccccc1Cl)Nc1ccncc1,24.6%,-25.7%,-36.0%,1.9%,50.1µM*
COC(=O)[C@]1(C)CCC[C@@]2(C)C3CC[C@@]4(C)C[C@]3(CCC21)CC(=O)N4 (some centres not stated),15.3%,-19.9%,4.6%,8.2%,4.3%[0.501 µM]
Cc1ccc(O)c(-c2cc(C(F)(F)C(F)F)[nH]n2)c1,9.8%,-9.9%,-9.0%,14.1%,17.9%
Cc1ccccc1OCc1n[nH]c(=S)n1Cc1ccccc1,-7.9%,-30.1%,-22.5%,74.2%,8.91µM*
CCn1c(-c2csc3c2CCCC3)n[nH]c1=S,-21.9%,10µM*,-6.6%,-14.4%,7.94µM*
C(=C\c1ccccc1)/C=N/N1CCN(c2ccccn2)CC1,-5.9%,?,-12.0%,9.3%,?
Cn1cnnc1SCC(=O)c1c[nH]c2ccccc12,16.4%,-16.7%,-3.4%,0.0%,13.1%
O=C(c1ccco1)N1CCN(C2CCCC2)CC1,?,3.16µM*,-3.9%,4.9%,?
CCN(CC)c1ccc(C=Nc2ccc(OC)c(S(=O)(=O)N3CCOCC3)c2)c(O)c1,19.8%,-24.7%,-14.6%,17.4%,-6.5%[12.7 µM]
O=C(CN1CCN(c2ccccn2)CC1)N(c1ccccc1)c1ccc2ccccc2c1,-36.0%,-19.1%[11.4 µM],?,1.5%,50.1µM*
COC(=O)c1sc(-c2ccc(C(C)(C)C)cc2)cc1NC(=O)c1ccccc1C(=O)O,53.6%,-26.4%,79.4µM*,-4.1%,-49.7%
COCc1c(Br)c(C)nc(OCC(=O)N/N=C/c2ccco2)c1C#N,26.5%,-26.8%,89.1µM*,-4.6%,?
COc1ccc([C@H]2/C=C\CN(S(C)(=O)=O)[C@@H](C)C(=O)N2Cc2ccc(F)cc2)cc1,36.6%,-24.1%,·,-0.8%,·
COc1ccc(NC(=O)CSc2nc3sc4c(c3c(=O)n2-c2ccc(OC)cc2)CCN(C)C4)cc1,-20.6%,?,-29.0%,-20.9%,?
CCOC(=O)CNC(=S)n1cnc(N)n1,25.5%,-7.8%,79.4µM*,1.5%,6.1%
CCCCNCC#CCOc1cc(C)ccc1C(C)C,-2.6%,22.4µM*,?,2.4%,·
CCN(CC)S(=O)(=O)c1cccc(-c2n[nH]c(=S)n2/N=C/c2ccc(OC(F)F)cc2)c1,?,?,?,-15.2%,1.78µM*
Fc1ccc(-c2csc(N3CCOCC3)n2)cc1,-3.3%,-16.9%,-23.3%,-5.0%,·
Cc1cc(C)nc(SCC(=O)N/N=C/c2cc(C)n(-c3ccccc3C)c2C)n1,?,?,44.7µM*,20.0%,50.1µM*
CSc1sc(C(=O)OC(C)C)c2c1C(=O)CC(C)(C)C2,36.6%,-4.8%,3.3%,-1.3%,2.9%
Cc1c(N/C=C(\Cl)C(=O)C(F)(F)F)c(=O)n(-c2ccccc2)n1C,7.5%,-16.5%,?,-22.9%,25.1µM*
CC(C)c1ccc(CNc2cc(N3CCCC3)ccc2[N+](=O)[O-])cc1,-28.6%,?,?,-18.1%,?
SMILES,HP1b binding inh,JMJD2A Tudor,BAZ2B inh,GLS inhibitor,G9a inh
O=C(NCc1ccccc1Cl)c1ccc[nH]1,30.1%,0.0%[57.1 µM],-21.7%,8.6%,-3.7%
COc1ccccc1/C=N\Nc1ccccc1[N+](=O)[O-],12.6µM*,8.91µM*,3.16µM*,-2.3%,7.94µM*
CCC(=O)Nc1ccc2nc(SCCOc3cccc(C)c3)sc2c1,84.0%,-13.9%,14.3%,1.6%,31.6%[59 µM]
O=C(c1cccnc1)C1Cc2ccccc2C1=O (configuration not stated),23.9%,-15.2%,?,3.2%,39.8µM*
O=C1NN(c2ccc(Br)cc2)C(=O)/C1=C\c1ccc(O)cc1O,?,?,?,34.2%,·
COc1ccc(CC(=O)NCc2ccco2)cc1OC,1.4%,-11.0%,6.4%,13.4%,-24.2%[12.7 µM]
O=C(Nc1cc(S(=O)(=O)N2CCOCC2)ccc1N1CCOCC1)c1cccc(Cl)c1,·,·,·,4.9%,·
Cc1cc(N2CCCCC2)nc2ccc(NC(=O)/C=C/c3ccc(OC(C)C)cc3)cc12,12.8%,-26.3%,-0.4%,0.1%,4.8%[59 µM]
CCN1CCN(CCCNC(=O)Cn2c(-c3cccs3)cc3cc(Cl)ccc32)CC1,1.1%,-22.4%,-15.5%,6.2%,-32.2%[59 µM]
CCOc1ccc(OCCOCCOc2ccccc2Cl)cc1,187.9%,59.2%,74.8%,0.1%,20.2%[59 µM]
NN(CCO)C(=S)Nc1ccc(Cl)cc1,36.7%,-9.2%,?,35.3%,11.2µM*
O=C1NC(=O)C2C1C(c1cccs1)NN2Cc1ccccc1 (configuration not stated),13.8%,-28.1%,?,-8.6%,50.1µM*
Cc1c(O)ccoc1=O,32.2%,28.2µM*,-21.3%,19.8%,-121.6%[59 µM]
N=C(N)N1CCc2ccccc21,27.6%,1.4%,-3.8%,-11.1%,-9.2%
CN1CCN(S(=O)(=O)c2cccc(C(=O)Oc3cccc(Br)c3)c2)CC1,8.6%,-32.2%,?,-32.3%,?
CC(/C=N/Nc1nc2ccccc2[nH]1)=C\c1ccccc1,31.5%,-24.4%,2.6%,7.0%,?
C=CCNc1ccc(N2C(=O)C3CCC(C)CC3C2=O)cc1[N+](=O)[O-] (configuration not stated),·,·,?,·,50.1µM*
COc1cccc(N2CC(C(=O)Nc3nnc(SCC(=O)NC4CCCC4)s3)CC2=O)c1 (configuration not stated),36.8%,-7.3%,-25.0%,0.9%,31.6µM*
